The text below walks through data of PubChem BioAssay (NCI).

The structures appear in SMILES notation. The panel holds about 83,000 compounds, 20% with a hit somewhere; the sample as a whole holds those more often.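 96-well plates, one dose, 48 hours. Percent growth reported; active if below 10.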 A number with no mark means an inactive call. Activity calls are given as the source filed them.

Holding throughout (experiment): NCI-60 one-dose screen, 48 h (100 = growth as untreated, 0 = no growth, -100 = all killed)
In test [1] the test system is NCI-H23 lung. The settings on record: 10 µM unless noted.
The test system of test [2] is NCI-H226 lung. The settings on record: 10 µM unless noted.
Test [3] relates to NCI-H322M lung. The settings on record: 10 µM unless noted.
For test [4], the system named is HOP-62 NSCLC. The note with it: 10 µM unless noted.
The test system of test [5] is NCI-H460 lung. The note with it: 10 µM unless noted.
For test [6], the system named is HOP-92 NSCLC. The settings on record: 10 µM unless noted.
The test system of test [7] is NCI-H522 lung. The note with it: 10 µM unless noted.
For test [8], the system named is A549/ATCC NSCLC. The settings on record: 10 µM unless noted.
The test system of test [9] is 786-0 renal. The settings on record: 10 µM unless noted.
Test [10] relates to COLO 205 colon. The settings on record: 10 µM unless noted.
In test [11] the test system is DU-145 prostate. The note with it: 10 µM unless noted.
The subject of test [12] is K-562 leukemia. The settings on record: 10 µM unless noted.
Test [13] deals with MALME-3M melanoma. The settings on record: 10 µM unless noted.
In test [14] the test system is MDA-MB-231 breast. The note with it: 10 µM unless noted.
Test [15] has as its system SF-268 CNS. The settings on record: 10 µM unless noted.
Test [16] concerns SF-295 CNS. The note with it: 10 µM unless noted.
Test [17] has as its system SF-539 CNS. The settings on record: 10 µM unless noted.
The test system of test [18] is M14 melanoma. The settings on record: 10 µM unless noted.
The subject of test [19] is RXF 393 renal. The note with it: 10 µM unless noted.
Test [20] relates to UACC-257 melanoma. The settings on record: 10 µM.

In the case of `CCC(=O)Nc1ccccc1C#C/C=C\C#Cc1ccccc1SC`, the growth in test [1] is 79.9%; in [2] it was 76.4%; in [3] it was 101%; in test [4], 66.5%; in test [5], 28.6%; in [6] it was 48.1%. In addition, the growth in test [7] was 84.4%; in test [8] it was 62.4%; in test [9], 87.7%; in [10] it was 66.2%; in test [11], 77.3%; in test [12] it was 56%. For the same compound, the growth in test [13] was 76.8%; in test [14], 47.9%; in test [15] it was 63.9%; in [16], 59.8%; in test [17], 60.1%; in test [18], 59.9%.

In the case of `CC(C)(C)OC(=O)N1C/C(=C\c2cccs2)C(=O)/C(=C/c2cccs2)C1`, the growth in test [1] is 96.3%; in test [2], 93.1%; in test [3], 94.3%; in test [4] it was 89%; in [5] it was 105%; in [6] it was 82.2%. Besides, the growth in [7] is 79.5%; in [8], 86.9%; in [9], 81.4%; in [10], 117%; in [11] it was 107%; in [12], 75.8%. In addition, the growth in test [13] was 95.8%; in test [14], 101%; in test [15], 91.8%; in test [16] it was 98.9%; in test [17] it was 99%; in test [18], 98.3%.

Consider `CCCn1c(=S)sc2c(Cl)nc(C)nc21`, for which the growth in test [1] is 110%; in [2], 91.6%; in [3], 93.6%; in [4], 104%; in test [5] it was 88.5%; in [6] it was 99.3%. Besides, the growth in [7] is 33%; in [8] it was 117%; in test [9] it was 106%; in [10] it was 43.5%; in test [11], 124%; in [12] it was 103%. Further, the growth was 104% in test [13]; 89.1% in test [14]; 98.5% in test [15]; 101% in [16]; 93.3% in [17]; 101% in test [18].

In the case of `CCN1C(=O)N(CC)C2Nn3c(s/c(=C\c4cccc(F)c4)c3=O)=NC21` (stereo not drawn), the growth in [1] is 62.7%; in test [2] it was 96.1%; in test [3] it was 96.6%; in test [4] it was 68.1%; in test [5] it was 53.9%; in [6] it was 49.1%. The growth in test [7] is 64.4%; in [8], 72.5%; in test [9], 77.5%; in test [10], 70.7%; in test [11], 59.1%; in [12] it was 26.8%. Besides, the growth in [13] was 72.3%; in test [14], 66.5%; in test [15] it was 76.1%; in test [16] it was 61.1%; in test [17], 68.3%; in test [18] it was 89.6%.

For the compound `NC(=O)c1c(NC(=O)c2ccc(OCC3CCCO3)cc2)sc2c1CCCC2` (stereo not drawn), the growth is 100% in test [1]; 83.8% in test [2]; 99.8% in [3]; 108% in test [4]; 106% in [5]; 66.9% in [6]. Also, the growth in [7] is 87.3%; in test [8], 35.5%; in test [9], 95.5%; in test [10] it was 111%; in test [11], 105%; in [12], 134%. Besides, the growth was 82.4% in test [13]; 96.6% in test [14]; 109% in [15]; 93.8% in [16]; 100% in [17]; 108% in [18].

As to `c1cncc(CNc2ccccc2-c2nnc(Nc3ccc4c(c3)OCCO4)o2)c1`, the growth in [1] is 20.9%; in [2], 7.4% (active); in test [3], 49.6%; in test [4], 32.5%; in test [5], 4.61% (active); in [6], 136%. For the same compound, the growth was -28.3% (active) in test [7]; 31.8% in [8]; 42.4% in [9]; -21.9% (active) in test [10]; -5.96% (active) in test [11]; 14.2% in [12]. The growth in test [13] was 80.2%; in [14], 26.4%; in [15], 18.7%; in test [16], 12.2%; in [17] it was 4.68% (active); in [18] it was 12.7%.

As to `Cc1cc(C(=O)CSc2nc3ccccc3c(=O)[nH]2)c(C)n1C`, the growth in test [1] was 97.7%; in test [2], 97.8%; in test [3] it was 100%; in test [4], 93.5%; in test [5] it was 113%; in [6], 73.1%. Moreover, the growth in test [7] was 98.9%; in test [8], 43.2%; in [9], 91.9%; in test [10], 109%; in test [11], 102%; in test [12], 110%. Besides, the growth in [13] is 87.5%; in [14] it was 90.4%; in test [15] it was 110%; in test [16] it was 81.9%; in [17], 90.2%; in test [18] it was 112%.

In the case of `CCCCCCc1nc2c(c(C)nn2-c2ccccc2)c2c1CCCCC2`, the growth in test [1] was 100%; in test [2], 89.2%; in [3] it was 110%; in test [4] it was 91.3%; in test [5], 110%; in [6], 91.5%. For the same compound, the growth in test [7] is 93.2%; in [8] it was 103%; in [9] it was 108%; in test [10], 107%; in test [11] it was 108%; in test [12] it was 111%. The growth in [13] was 105%; in test [19], 115%; in [15], 105%; in [16], 103%; in test [17], 105%; in [20], 93.3%. Also, in test [18], the growth is 118%.

Consider `O=C1Nc2cc(Cl)ccc2Oc2cc(Oc3ccccc3)ccc21`, for which the growth in test [1] is 54.8%; in test [2], 72.3%; in [3] it was 76.2%; in test [4], 64.1%; in test [5] it was 25.1%; in [6], 115%. For the same compound, the growth is 45.1% in test [7]; 62.2% in [8]; 74.3% in [9]; 45.2% in [10]; 71.5% in test [11]; 25.5% in [12]. The growth was 87.1% in [13]; 63.9% in test [14]; 63% in [15]; 49% in [16]; 64.7% in [17]; 41.1% in test [18].
